# According to PubChem BioAssay AID720706 (Broad Institute, 2013):
# Out of some 350,000 compounds screened, about 5,500 (1.6%) were called active.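 Rule for the calls: active = significant combined selectivity score with lowered wild-type GFP, culture density cut under 30%, mutant RFP and density less affected; inactive = any of these conditions unmet.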 The sample as a whole holds a higher share of actives than the screen did.
# Experiment: GFP drop in mixed WT/humanized-ribosome E. coli culture – GFP/RFP fluorescence, OD600, single point, bacterial rRNA inhibitor project, primary screen (AID 720706)
# Details: E. coli WT GFP vs humanized-ribosome RFP mutants, 24 h; GFP signal change (wild-type ribosome): stronger effect = lower value, DMSO median 0, no signal -100; OD600 change: measured here: OD600 growth, DMSO median 0, no signal -100; RFP signal change: measured here: RFP humanized mutant strains, DMSO median 0, no signal -100, concentration not given here
Compound,GFP signal change (wild-type ribosome),OD600 change [%],RFP signal change [%]
C[C@H]1CN([C@@H](C)CO)C(=O)c2cccc(NC(=O)c3ccncc3)c2O[C@@H]1CN(C)C,2.69% (inactive),14.6,-0.879
CCc1ccccc1OCC(=O)Nc1ccc2c(c1)OCCO2,-18.9% (inactive),-29.9,1.18
CNC(=O)c1cccc2nc3ccccc3nc12,-23.6% (active),-17.7,-6.61
CCCC#Cc1cnc2c(c1)C(=O)N([C@H](C)CO)C[C@@H](C)[C@@H](CN(C)C(=O)Nc1ccccc1OC)O2,4.88% (inactive),7.2,-1.58
CCC(=O)N(C)C[C@@H]1Oc2ncc(-c3ccccc3OC)cc2C(=O)N([C@@H](C)CO)C[C@@H]1C,-1.63% (inactive),0.66,1.16
C[C@H]1CCCCO[C@H](CN(C)CC2CCCCC2)[C@@H](C)CN([C@@H](C)CO)C(=O)c2cc(NS(=O)(=O)c3ccc(Cl)cc3)ccc2O1,-56.3% (inactive),-77.3,-17.5
COc1cccc(NC(=O)CN(C)C(=O)c2cc(C3CC3)nn2-c2ccccc2)c1,-29.5% (inactive),-27.8,-7.04
CN(C)C(=O)c1cccc(-c2ccc([C@H]3[C@H](CO)N4C(=O)CN(C(=O)Cc5ccccc5)C[C@@H]34)cc2)c1,6.84% (inactive),11.5,5.77
S=C(NN=Cc1ccccn1)Nc1ccccn1,-3.3% (inactive),1.4,-6.11
O=C(NC1CCCC1)[C@@H]1[C@@H](CO)[C@@H]2Cn3c(ccc(-c4ccc(F)cc4)c3=O)[C@H]1N2Cc1cocn1,-0.879% (inactive),4.54,-1.31
Cc1cc(N2CCN(C)CC2)nc2ccc(NC(=S)N3CCOCC3)cc12,2.14% (inactive),1.93,-1.37
Cc1cc2ccccn2c1C(=O)c1cccc(S(=O)(=O)N2CCOCC2)c1,-23.1% (active),-17.5,2.76
COc1ccc2c3c([nH]c2c1)[C@@H](CO)N(C(=O)CC1CC1)CC31CCN(Cc2cccnc2)CC1,1.59% (inactive),3.97,3.46
C[C@@H]1CN([C@H](C)CO)C(=O)c2ccccc2-c2ccccc2CO[C@H]1CN(C)S(=O)(=O)c1ccsc1,-0.618% (inactive),-1.1,-2.79
CC(=O)Nc1ccc2c(c1)CC(=O)N(C)C[C@H](C)[C@H](CN(C)S(C)(=O)=O)O2,0.68% (inactive),1.91,0.168
COc1ccccc1CC(=O)NCCc1c[nH]c2ccccc12,-17.2% (active),-2.84,2.84

Compound,GFP signal change (wild-type ribosome),OD600 change [%],RFP signal change [%]
O=S1(=O)N=C(N(CCO)/N=C/c2ccccc2F)c2ccccc21,-21.1% (active),-9.01,2.34
Cc1noc(C)c1NC(=O)N(C)C[C@@H]1Oc2ccc(NC(=O)CCN3CCOCC3)cc2CC(=O)N([C@H](C)CO)C[C@@H]1C,-0.675% (inactive),4.65,-1.87
C=CCOC(=O)c1ccccc1C(=O)OCC=C,7.54% (inactive),7.92,12
Cc1ccc(C)c(NC(=O)c2ccc3nccnc3c2)c1,4.03% (inactive),7.77,-0.371
Cc1ccc(CC2S/C(=C(/C#N)C(=O)N3CCOCC3)N(c3ccccc3)C2=O)cc1 (stereo not drawn),7.88% (inactive),10.1,-0.528
COc1ccccc1S(=O)(=O)N[C@@H]1C=C[C@H](CC(=O)N2CCN(C)CC2)O[C@@H]1CO,3.92% (inactive),11.8,-3.5
S=C(NCCc1ccccc1)NCC1CCCO1 (stereo not drawn),8.89% (inactive),4.83,-3.48
CC=Cc1ccc2n(c1=O)C[C@@H]1[C@@H](CO)[C@H](C(=O)NCCc3ccccc3)N(C(C)=O)[C@H]21 (mixture of isomers),0.861% (inactive),2.27,-0.668
COc1ccc(/C=N/NC(=O)C2CC2)c(OC)c1OC,20.9% (inactive),9.1,-1.71
O=C(C1CCCC1)N1CC(=O)N2[C@@H](CO)[C@H](c3ccc(C#CC4CCCC4)cc3)[C@@H]2C1,-40.8% (inactive),-65.7,1.78
CC(=O)NC[C@@H]1[C@@H](c2ccccc2)[C@@H](CO)N1C(=O)Cc1cccnc1,1.93% (inactive),9.5,-2.5
COCCNC(=O)/C(C#N)=C/c1cccc(OCc2ccccc2)c1,-27.3% (active),-3.28,-7.68
COC(=O)c1cc(OC)ccc1-c1ccc(OC)cc1,-32.6% (active),-15.3,-6.08
CCOc1cc(C=NNC(=O)CCCC(=O)NN=Cc2ccc(O)c(OCC)c2)ccc1O,4.33% (inactive),-0.6,2.51
CC(C)n1c(=S)[nH]c2cc(C(F)(F)F)ccc21,-0.904% (inactive),-3.6,-3.06
